High-throughput results: PubChem BioAssay, National Center for Advancing Translational Sciences (NCATS)
BAZ2B inh = qHTS Assay for Inhibitors of BAZ2B. Bromodomain adjacent to zinc finger domain protein 2B (Homo sapiens), Q9UIF8. AlphaScreen BAZ2B-H3K14Ac peptide displacement. Potency, µM (highest dose often 114 µM), without a hit: top-dose activity change, negative = inhibition, most hits filed as inhibitors. 360,000 compounds, 4.4% hits. AID 504333, 2011; note: % is set by controls: 0 for no effect and ±100 for the full control effect; nearly all actives have a fitted effect of over 60% in size
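In this displacement format the biotinylated H3(5-23) peptide acetylated at Lys14 serves as ligand at 50 nM, with BAZ2B at 50 nM in PBS pH 7.4 containing 0.01% Tween-20. Donor and acceptor beads are 10 ug/mL final.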
Sfp inh = qHTS Assay for Inhibitors of Bacillus subtilis Sfp phosphopantetheinyl transferase (PPTase); Potency, µM, for the others: largest response in the series, negative = inhibition, actives largely listed as inhibitors; Biochemical Sfp PPTase activity, qHTS; AID 1490, 2009; 310,000 compounds, 3.5% hits;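 note: the enzyme is Sfp with the accession as filed and its product quenches rhodamine fluorescence; 0% = enzyme reaction without inhibitor and -100% = no enzyme wells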
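Fluorescence-quenching assay with 15 nM Sfp, 5 uM rhodamine-CoA and 12.5 uM BHQ-2-labelled ybbR peptide in pH 7.6 Hepes/MgCl2 buffer. Enzyme was pre-incubated with compound for 15 min at room temperature. Rate was taken from the 30-min fluorescence change (525/598 nm).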
HP1b chromo inh = HTS for Inhibitors of HP1-beta Chromodomain Interactions with Methylated Histone Tails; AlphaScreen HP1-beta / biotin-H3K9me3 peptide binding; Potency, µM (doses to about 114 µM), for inactives: at the top dose activity change, negative = inhibition, actives largely listed as inhibitors; 390,000 compounds, 0.56% hits; AID 540317, 2011; note: nearly all actives have a fitted effect of over 70% in size
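HP1-beta protein (50 nM final) preincubated 30 min at room temperature with biotinylated H3(1-18)K9me3 peptide (50 nM) in PBS pH 7.4, 0.01% Tween-20, then compound added for 30 min. AlphaScreen streptavidin donor/nickel chelate acceptor beads (10 ug/mL final), 30 min dark, luminescence read.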
JMJD2A Tudor = qHTS Assay for Inhibitors of JMJD2A-Tudor Domain | AlphaScreen JMJD2A-Tudor / H3K4me3 peptide binding | Potency, µM (series often up to 114 µM), for inactives: top-dose activity change, negative = inhibition, usual class: inhibitors | 390,000 compounds, 4.4% hits; note: % is set by controls: 0 for no effect and ±100 for the full control effect; nearly all actives have a fitted effect of over 50% in size
ALOX12 inh = Primary qHTS assay for inhibitors of human arachidonate 12S-lipoxygenase (ALOX12): Round 2. Polyunsaturated fatty acid lipoxygenase ALOX12 (Homo sapiens), P18054. purified 12hLO, xylenol orange hydroperoxide absorbance. Potency, µM (highest dose often 108 µM), for the others: at the highest dose activity change, negative = inhibition, actives largely listed as inhibitors. 580,000 compounds, 1.1% hits; note: % is set by controls: 0 for no effect and ±100 for the full control effect
Target sequence (P18054 whole entry, looked up): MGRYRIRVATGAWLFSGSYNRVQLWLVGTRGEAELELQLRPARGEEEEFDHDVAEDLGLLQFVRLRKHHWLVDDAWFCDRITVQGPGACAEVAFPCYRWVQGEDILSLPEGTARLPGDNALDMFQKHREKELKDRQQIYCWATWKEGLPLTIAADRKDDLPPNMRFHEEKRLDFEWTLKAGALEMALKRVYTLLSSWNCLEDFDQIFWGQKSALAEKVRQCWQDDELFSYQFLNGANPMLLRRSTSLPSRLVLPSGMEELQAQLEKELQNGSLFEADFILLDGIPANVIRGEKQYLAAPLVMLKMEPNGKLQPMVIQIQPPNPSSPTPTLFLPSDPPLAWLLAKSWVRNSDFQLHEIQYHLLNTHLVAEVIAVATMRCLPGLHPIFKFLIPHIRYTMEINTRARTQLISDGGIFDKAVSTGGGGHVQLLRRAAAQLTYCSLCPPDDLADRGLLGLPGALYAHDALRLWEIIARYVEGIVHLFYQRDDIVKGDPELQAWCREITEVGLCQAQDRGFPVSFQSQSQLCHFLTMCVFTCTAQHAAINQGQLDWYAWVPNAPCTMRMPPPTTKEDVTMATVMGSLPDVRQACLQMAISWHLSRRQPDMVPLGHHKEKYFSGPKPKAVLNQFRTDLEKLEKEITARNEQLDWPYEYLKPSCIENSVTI
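Hydroperoxide product was detected by ferrous iron/xylenol orange as the 573 to 405 nm absorbance ratio. Arachidonic acid at 40 uM (final) was turned over for 30 min at room temperature by 150 nM human 12hLO, pH 7.0 Hepes buffer, after 15 min compound preincubation.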
G9a inh = qHTS Assay for Inhibitors of Histone Lysine Methyltransferase G9a. G9a H3K9 monomethylation, AlphaScreen, 2 h. Histone-lysine N-methyltransferase EHMT2 (Homo sapiens), Q96KQ7. 350,000 compounds, 8.8% hits. Potency, µM (doses to about 102 µM), inactives show at the highest dose activity, negative = inhibition, usual class: inhibitors; note: % is set by controls: 0 for no effect and ±100 for the full control effect; nearly all actives have a fitted effect of over 75% in size
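Compounds were preincubated with 20 nM G9a for 15 min, after which biotinylated H3K9 peptide (500 nM) and SAM (20 uM) started a 2 h room-temperature reaction. Monomethylated product was quantified by antibody-based AlphaScreen chemiluminescence.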
Active calls of the source: *; ? = inconclusive; . = no result given; [ ] = remark or other dose. Shown are actives, neighbours in structure and some others; about 8.7% of the full set was active somewhere. Calls come from the whole dose curve; as a rule, active = well fitted curve in the direction sought with a large enough effect; inconclusive = small, poorly fitted or top-dose-only effect, or another doubt; inactive = no such curve, though single readings can be large; an effect the other way counts as inactive or inconclusive. Potency is the fitted concentration of half-maximal effect.

SMILES	BAZ2B inh	Sfp inh	HP1b chromo inh	JMJD2A Tudor	ALOX12 inh	G9a inh
COc1ccccc1C(=O)n1nc(-c2ccco2)nc1SC	-34.9%	-17.8%	44.3%	-11.3%	-5.4%	?
Cc1ccc(CN2CCCn3nc(C)c(-c4ccccc4-c4ccccc4)c32)o1	.	.	.	.	53.2%[176 µM]	.
COc1ccc(S(=O)(=O)N2CCN(Cc3cccc(Cl)c3)CC2)cc1	-0.9%	-11.9%	16.0%	-11.8%	1.3%	-20.9%[59 µM]
FC(F)(F)c1ccc(Cl)c(-n2c(Cc3cccs3)n[nH]c2=S)c1	?	79.4µM*	16.4%	?	?	.
O=C(Nc1cc(Cl)cc(Cl)c1)c1ccn2nccc2c1	.	.	.	.	-19.3%[176 µM]	.
COc1cc(/C=N/n2c(C3CCCCC3)n[nH]c2=S)cc(Br)c1O	-28.6%	8.9%	18.3%	12.6µM*	?	25.1µM*
CC1=C(C(=O)OCC2CCCO2)C(c2ccc(C)o2)C2=C(CC(c3ccc(N(C)C)cc3)CC2=O)N1 (stereo unspecified)	39.8µM*	7.7%	.	.	.	11.2µM*
CCOC(=O)C1(C)/C(=N/Nc2ccc(S(N)(=O)=O)cc2)C(=O)C(=O)N1c1ccccc1 (stereo unspecified)	-26.2%	-4.7%	-18.4%	-35.4%	-25.2%	35.5µM*
CCn1c(NC(=O)C2CCCCC2)nc2ccccc21	5.1%	0.7%	28.5%	-22.0%	0.0%	3.9%[59 µM]
FC(F)(F)c1cccc(-n2cccc2/C=N/n2cnnc2)c1	-20.0%	8.3%	20.4%	-16.4%	14.1µM*	?
CCC(=O)Nc1nnc(Cc2c[nH]c3ccccc23)s1	.	.	.	.	-1.1%	.
CCC(=O)OC1(C)C(=O)C=C2C=C(CCCC(=O)OC)OC=C2C1=O (stereo unspecified)	.	12.7%	-23.3%	?	?	.
Cc1ccnc(SCC(=O)Nc2sccc2C#N)n1	50.1µM*	-6.4%	27.7%	-34.0%	-1.6%	-31.9%
O=C(N/N=C/c1ccc([N+](=O)[O-])o1)C1CCCC1	-15.2%	-2.6%	25.5%	-15.2%	0.0%	-1.8%[0.501 µM]
Fc1ccccc1/C=N/n1c(COc2ccccc2)n[nH]c1=S	?	56.2µM*	?	31.6µM*	?	2.24µM*
Fc1ccc(OCc2nnc(-c3ccccc3)o2)cc1	.	.	.	.	15.0%	.
COc1cccc(C2c3c(ncn(-c4cccc(F)c4)c3=N)Oc3ccc4ccccc4c32)c1 (stereo unspecified)	.	.	.	50.1µM*	.	.
CC1CN(S(=O)(=O)c2cccc(C(=O)OCC(=O)c3cccs3)c2)CC(C)O1 (stereo unspecified)	-0.3%	1.4%	24.8%	-20.1%	0.0%	-11.9%[59 µM]
COc1ccc(-c2noc(CSc3nnc(-c4ccco4)n3C3CCCCC3)n2)c(OC)c1	.	.	.	.	23.1%	.
Oc1ccccc1/C=N/n1c(COc2ccccc2)n[nH]c1=S	-34.8%	?	?	79.4µM*	19.7%	2.51µM*
CN1CCc2c(sc3c2C(=O)NC(c2cccs2)N3)C1 (stereo unspecified)	-20.2%	-0.1%	-18.4%	?	360.6%	?
CCCCN(C(=O)c1cccc(N2C(=O)c3ccccc3C2=O)c1)c1c(N)n(CC(C)C)c(=O)[nH]c1=O	-4.7%	.	48.8%	-6.4%	5.5%	-11.3%[12.7 µM]
CC(C)c1ccc(OCC(O)CN2CCN(c3ccc(F)cc3)CC2)cc1 (stereo unspecified)	-18.3%	.	10.0%	79.4µM*	-29.3%	10µM*
COc1ccc(CNC(=O)C[C@H]2C[C@H](C(=O)N3CCOCC3)[C@@]3(CCC4CCCC4)c4[nH]c5cc(-c6ccco6)ccc5c4CCN3C2=O)cc1OC	.	.	-13.9%	?	39.8µM*	.
CC(C)(C)S(=O)(=O)/C(C#N)=N/Nc1ccc(C#N)cc1	70.8µM*	-7.3%	21.7%	-23.1%	21.2%	-34.4%
SMILES	BAZ2B inh	Sfp inh	HP1b chromo inh	JMJD2A Tudor	ALOX12 inh	G9a inh
O=C(NCc1ccco1)C1CC(=O)N(c2n[nH]c3cccc(F)c23)C1 (stereo unspecified)	.	.	.	.	4.0%	.
C/C=C/Cn1c(Br)nc2c1c(=O)[nH]c(=O)n2C	-1.9%	6.9%	46.9%	-11.3%	-5.3%	-9.0%[59 µM]
O=S(=O)(NCCc1cn(S(=O)(=O)c2ccccc2)c2ccccc12)c1ccccc1	.	.	0.3%	50.1µM*	.	.
COc1cccc(-c2sc3ccccc3c2-c2ccc(OCCN(C)C)cc2)c1	.	.	?	44.7µM*	?	.
N#Cc1ccc(C(=O)NC2CCCc3ccccc32)cc1 (stereo unspecified)	4.5%	1.8%	47.5%	6.8%	1.7%	50.1µM*
COc1ccc(-c2cc(C(=O)N3CCN(c4ccccc4OC)CC3)no2)cc1OC	79.4µM*	-20.2%	2.1%	?	-10.3%	6.3%[59 µM]
Cc1ccc(/C=C2\SC(=S)N(C3CCS(=O)(=O)C3)C2=O)o1 (stereo unspecified)	39.8µM*	50.1µM*	-35.8%	?	?	.
COc1ccc(C(=O)NC(=S)NNC(=O)CNC(=O)C2CCCCC2)cc1	.	-22.5%	0.2%	?	?	8.91µM*
COc1ccc(C)cc1Nc1n[n+](C)c(-c2ccc(C(=O)O)cc2)s1	-23.1%	19.1%	.	.	.	?
CCC1S/C(=C(\C#N)C(=O)NCc2ccco2)N(c2ccc(F)cc2)C1=O (stereo unspecified)	-30.5%	25.1µM*	36.8%	-1.7%	-1.8%	?
CCOC(=O)c1c(NC(=O)c2ccccc2C)sc2c1CC(C)(C)OC2	52.7%	31.6µM*	45.5%	59.7%	?	?
Cc1ccccc1NC(=S)N(C)Cc1cccs1	3.2%	13.0%	26.5%	-16.0%	120.5%	-3.0%[12.7 µM]
COc1ccc(CCNC(=O)C(=O)NCc2ccccn2)cc1	-24.9%	17.7%	14.5%	-11.6%	14.5%	50.1µM*
CC(=O)c1ccc(NC(=O)c2ccc3ccn(C)c3c2)cc1	.	.	.	.	36.7%	.
CCc1nc(-c2c3n(c(=O)n(CC(=O)Nc4cc(C)ccc4C)c2=O)CCCCC3)no1	.	.	.	.	21.0%	.
COc1ccccc1/C=C(/C#N)C(=O)c1c(Cl)cccc1Cl	.	.	.	.	-100.1%	.
O=C(c1ccccc1)n1c(=S)nc2ccccn21	5.7%	13.7%	7.3%	-13.5%	0.0%	?
CCOC(=O)c1c(C)nc(C)c(C(=O)OCC)c1-c1ccc(O)c(OC)c1	7.7%	31.6µM*	?	-22.3%	?	8.91µM*
Cc1cc(C)n2nc(C(=O)NNC(=O)c3ccc(Cl)cc3)nc2n1	89.1µM*	?	28.6%	-20.4%	-0.1%	?
COc1ccccc1N1CSC2=C(C#N)C(c3ccc(SC)cc3)CC(=O)N2C1 (stereo unspecified)	50.1µM*	3.55µM*	22.4µM*	17.8µM*	11.2µM*	2.24µM*
CCOc1ccc(OCCC(=O)OCC(=O)N2CCN(S(=O)(=O)c3ccc(C)cc3)CC2)cc1	-21.2%	.	33.1%	-13.6%	?	56.2µM*
